Source: PubChem BioAssay AID1159580 (chemical genetic matrix, 2015)
“And” between values parts separate entries of the source, which are not always exact repeats. Equal entries are not always repeated. Out of some 5,500 compounds screened, about 2,000 (36%) were called active. About 18% were inconclusive and are not listed. Rule as the data show it: active = normalized growth mostly below about 0.91 (no sharp cut-off); inconclusive = no clear call, values can overlap the other calls; inactive = mostly above about 0.92. The list shows a part of the results.

Assay: chemical genetic growth profiling, strain panel (AID 1159580);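 also: tested at 20 µM; growth read once vehicle control cultures reached saturation at 30 °C; 1 = growth at the plate median or of vehicle wells; lower values mean less growth of the strain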
Details: S. cerevisiae deletion strains, growth OD

Measured: normalized growth

CC1CCc2cc(F)cc3c(=O)c(C(=O)O)cn1c23 (configuration not stated)
inactive: locus YAL013W, strain DEP1, hits give low values 0.985 | locus YAL021C, strain ccr4, hits give low values 0.967 | locus YAL026C, strain drs2, hits give low values 0.981 | locus YAL030W, strain snc1, hits give low values 0.989 | locus YBL061C, strain skt5, hits give low values 0.985 | locus YBR009C, strain hhf1, hits give low values 0.987 | locus YBR021W, strain FUR4, hits give low values 0.943 | locus YBR023C, strain chs3, hits give low values 0.975 | locus YBR171W, strain sec66, hits give low values 0.979 | locus YBR229C, strain ROT2, hits give low values 0.98 | locus YBR231C, strain swc5, hits give low values 0.997 | locus YBR279W, strain paf1, hits give low values 0.985 | locus YCL011C, strain gbp2, hits give low values 0.988 | locus YCL016C, strain dcc1, hits give low values 0.977 | locus YCL029C, strain bik1, hits give low values 0.925 | locus YCL061C, strain MRC1, hits give low values 0.989 | locus YCL069W, strain vba3, hits give low values 0.992 | locus YCR088W, strain abp1, hits give low values 0.999 | locus YDL005C, strain med2, hits give low values 0.995 | locus YDL035C, strain GPR1, hits give low values 1 | locus YDL040C, strain nat1, hits give low values 0.999 | locus YDL074C, strain BRE1, hits give low values 0.972 | locus YDL101C, strain DUN1, hits give low values 0.974 | locus YDL134C, strain PPH21, hits give low values 0.975 | locus YDL185W, strain tfp1, hits give low values 0.981 | locus YDL192W, strain arf1, hits give low values 0.967 | locus YDR001C, strain nth1, hits give low values 0.992 | locus YDR069C, strain doa4, hits give low values 1 | locus YDR101C, strain arx1, hits give low values 0.962 | locus YDR137W, strain rgp1, hits give low values 0.942 | locus YDR150W, strain NUM1, hits give low values 0.981 | locus YDR159W, strain sac3, hits give low values 1.01 | locus YDR162C, strain NBP2, hits give low values 0.991 | locus YDR195W, strain ref2 0.99 | locus YDR297W, strain sur2, hits give low values 0.997 | locus YDR318W, strain mcm21, hits give low values 0.97 | locus YDR334W, strain swr1, hits give low values 0.986 | locus YDR335W, strain msn5, hits give low values 0.991 | locus YDR388W, hits give low values 0.952 | locus YDR392W, strain spt3, hits give low values 0.941 | locus YDR502C, strain sam2, hits give low values 0.984 | locus YEL003W, strain gim4, hits give low values 1 | locus YEL037C, strain rad23, hits give low values 0.993 | locus YEL061C, strain CIN8 (second series), hits give low values 0.993 | locus YEL061C, strain CIN8, hits give low values 0.985 | locus YER015W, strain faa2, hits give low values 0.982 | locus YER016W, strain bim1, hits give low values 1 | locus YER110C, hits give low values 0.976 | locus YER111C, strain swi4, hits give low values 0.984 | locus YER155C, strain BEM2 (second series), hits give low values 0.994 | locus YER155C, strain BEM2, hits give low values 0.975 | locus YER167W, strain BCK2, hits give low values 0.988 | locus YFR010W, strain ubp6, hits give low values 0.984 | locus YGL078C, strain dbp3, hits give low values 0.969 | locus YGL086W, strain mad1, hits give low values 0.987 | locus YGL167C, strain pmr1, hits give low values 0.993 | locus YGL173C, strain kem1, hits give low values 0.991 | locus YGL227W, strain vid30, hits give low values 0.985 | locus YGL240W, strain doc1, hits give low values 0.991 | locus YGL248W, strain PDE1, hits give low values 0.984 | locus YGL253W, strain hxk2, hits give low values 0.995 | locus YGR078C, strain PAC10, hits give low values 0.974 | locus YGR135W, strain pre9, hits give low values 0.974 | locus YGR229C, strain SMI1, hits give low values 1.01 | locus YGR252W, strain gcn5, hits give low values 1.04 | locus YHR013C, strain ard1, hits give low values 0.965 | locus YHR027C, strain rpn1, hits give low values 0.985 | locus YHR030C, strain SLT2, hits give low values 0.982 and 0.978 | locus YHR079C, strain IRE1 (second series), hits give low values 0.955 | locus YHR079C, strain IRE1, hits give low values 0.988 | locus YHR094C, strain hxt1, hits give low values 0.983 | locus YHR129C, strain ARP1, hits give low values 0.977 | locus YHR142W, strain chs7, hits give low values 0.981 | locus YHR200W, strain rpn10, hits give low values 0.969 | locus YIL066C, strain RNR3, hits give low values 0.974 | locus YIL073C, strain SPO22, hits give low values 0.991 | locus YIL125W, strain kgd1, hits give low values 0.985 | locus YIR030C, strain dcg1, hits give low values 0.972 | locus YJL092W, strain hpr5, hits give low values 0.988 | locus YJL095W, strain BCK1 (second series), hits give low values 0.989 | locus YJL095W, strain BCK1, hits give low values 0.948 and 0.982 | locus YJL115W, strain asf1, hits give low values 0.983 | locus YJL129C, strain trk1, hits give low values 1 | locus YJL134W, strain LCB3, hits give low values 0.984 | locus YJL154C, strain vps35, hits give low values 0.991 | locus YJL164C, strain tpk1, hits give low values 0.988 | locus YJL166W, strain qcr8, hits give low values 0.981 | locus YJL168C, strain set2, hits give low values 0.967 | locus YJL187C, strain SWE1 (second series), hits give low values 0.954 | locus YJL187C, strain SWE1, hits give low values 0.989 | locus YJR043C, strain POL32, hits give low values 0.979 | locus YJR066W, strain TOR1, hits give low values 0.897
